Reference: PubChem BioAssay
Calls of active or inactive are those of the source.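 The calls were made as follows: active = membrane potential signal rise above negative control mean plus 3 SD in both duplicates, also active in the earlier TRPC4 screen; inactive = the rest.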

The compounds below were run against Short transient receptor potential channel 6 (Mus musculus) (UniProt Q61143) (assay: activation of mouse TRPC6 channel, confirmation, selectivity assay for TRPC4 activator project, cell-based, HEK293, membrane potential dye, duplicate (AID 434950)). Settings: HEK293 TRPC6, membrane potential fluorescence, at 10 µM.
Sequence of Short transient receptor potential channel 6 (Mus musculus) (Q61143 whole entry, looked up): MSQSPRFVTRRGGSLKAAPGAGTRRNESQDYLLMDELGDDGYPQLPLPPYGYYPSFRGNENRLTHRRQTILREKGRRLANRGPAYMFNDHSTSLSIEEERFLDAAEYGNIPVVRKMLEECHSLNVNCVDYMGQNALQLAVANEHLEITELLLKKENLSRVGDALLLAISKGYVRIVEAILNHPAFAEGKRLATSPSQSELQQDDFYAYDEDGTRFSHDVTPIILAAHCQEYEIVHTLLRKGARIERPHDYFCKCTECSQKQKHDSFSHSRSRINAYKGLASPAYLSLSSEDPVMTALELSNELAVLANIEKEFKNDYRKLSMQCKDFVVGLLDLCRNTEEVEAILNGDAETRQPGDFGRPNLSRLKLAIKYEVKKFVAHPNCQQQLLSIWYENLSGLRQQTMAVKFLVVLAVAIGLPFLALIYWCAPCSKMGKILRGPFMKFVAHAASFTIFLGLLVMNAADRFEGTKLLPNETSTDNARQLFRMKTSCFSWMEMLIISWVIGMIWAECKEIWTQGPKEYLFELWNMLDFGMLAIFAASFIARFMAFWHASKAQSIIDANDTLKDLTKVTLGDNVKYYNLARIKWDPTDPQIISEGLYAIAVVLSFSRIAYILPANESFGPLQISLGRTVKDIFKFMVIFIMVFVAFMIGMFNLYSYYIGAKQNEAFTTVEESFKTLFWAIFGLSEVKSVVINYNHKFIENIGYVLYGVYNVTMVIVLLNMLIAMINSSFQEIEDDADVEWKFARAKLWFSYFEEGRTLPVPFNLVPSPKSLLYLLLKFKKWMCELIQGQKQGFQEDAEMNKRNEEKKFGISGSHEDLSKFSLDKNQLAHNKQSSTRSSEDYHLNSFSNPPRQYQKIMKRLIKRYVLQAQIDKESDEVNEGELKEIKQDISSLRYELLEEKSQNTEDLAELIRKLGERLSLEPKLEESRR

outcome, inactive:
Cc1cc(/C=C2/C(=N)N3C(=NC2=O)SN=C3S(C)(=O)=O)c(C)n1-c1ccccc1F, Cc1ccc(O)c(CNc2nc3ccccc3[nH]2)c1, CC(Oc1ccc(Cl)cc1Cl)c1nc(-c2ccccn2)no1 (centres undefined), Fc1ccccc1COc1ccccc1CNCc1ccncc1, CC12CC3(C)CC(C)(C1)CC(NC(=O)N1CCCC1)(C2)C3, Clc1cccc(COn2c(-c3ccc(Cl)cc3Cl)nc3ncccc32)c1, CC1CCN(CCCOc2ccc(OCc3ccccc3)cc2)CC1, CCN(CC)C(=O)C1CCCN(Cc2cccc(Oc3ccccc3)c2)C1 (centres undefined), O=C(O)c1ccc(NC(=S)NC(=O)c2ccc(-c3ccccc3)cc2)cc1, Cc1ccc(C)c2[nH]c(=O)c(CN(Cc3nnnn3C3CCCCC3)CC3CCCO3)cc12 (centres undefined), CC(C)CN(CC(C)C)c1nc(N)c(C#N)c(CC#N)c1C#N, CC(C)Oc1cccc(C(=O)C2CCCN(Cc3cnn(C(C)C)c3)C2)c1 (centres undefined), Cc1ccc(O)c(Sc2cc(C)ccc2O)c1, Cc1cccc(Cn2c(C(C)(C)C)cc3cccnc32)c1, Cc1cc(N2CCC(C)CC2)nc2cccc(O)c12, CSCCNCc1cn(-c2ccc(F)cc2F)nc1-c1ccccc1C, CC(/C=C1\SC(=S)N(C(C(=O)O)C(C)C)C1=O)=C\c1ccccc1 (centres undefined), CCN(CC)CCn1c2ccccc2c2cnc(N)c(C#N)c21, CCOC(=O)C1CCN(CC(O)COc2ccc(C(C)(C)C)cc2)CC1 (centres undefined), CCOC(=O)c1oc2ccccc2c1CN1CCCCC1, CC(C)Cc1cc(CN2CCCC(CO)(Cc3cccc(Cl)c3)C2)[nH]n1 (centres undefined), CCCCOc1ccc(CSCCN=C(N)N)cc1, N#Cc1c(NC(=O)C2CC(Cl)=CCC2C(=O)O)sc2c1CCCCC2 (centres undefined), Cc1ccccc1C(=O)NC1CC2CCC(C1)N2Cc1ccccc1 (centres undefined), COc1ccc(/C=C2\SC(=S)N(C(Cc3ccccc3)C(=O)O)C2=O)cc1 (centres undefined), Cc1cc(NCc2ccccc2)nc(N2CCOCC2)n1, CCCc1nc(SC2CCCC2)c2c(=O)n(C)c(=O)n(C)c2n1, Fc1ccccc1Sc1ccccc1CNC1=NCCN1, CCc1nc2ccccc2n1Cc1ccccc1OC, CSc1nc(N2CCOCC2)c2c3c(sc2n1)CCCC3, COc1cccc(CNC(=O)CCC2CCCN(Cc3cc(Cl)ccc3O)C2)c1 (centres undefined), CCOC(=O)C1(Cc2ccccc2C)CCCN(Cc2ccc(NC(C)=O)cc2)C1 (centres undefined), CCn1c(NCc2c[nH]c3ccccc23)nc2ccccc21, O=C(c1ccc2c(c1)OCO2)C1CCCN(Cc2ccccc2OC(F)F)C1 (centres undefined), CC(C)(C)c1cc2cccnc2n1Cc1ccccc1, Cc1cccc(C)c1-n1cccc1/C=C1\SC(=S)N(c2cccc(C(=O)O)c2)C1=O, COc1ccc2nc(NCc3ccccc3)[nH]c2c1, Cc1ccc(C(=O)NC(=S)Nc2c(C)ccc3nsnc23)cc1, Cc1ccccc1N1CC(O)(c2cccs2)[N+]2=C1CCCC2 (centres undefined)
